Results taken from the supplement of paper PMC6555819.

test system: RARa:RXR (NR concentration 270 nM, RXRa partner concentration 90 nM); assay: PBM binding z-score (relative to random genomic background probes); higher = stronger binding; sequences stand for … in GC…GCGATTGACAGCGTAGAATGAAGG
Outline: (§1)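 Custom Agilent 4×180K protein-binding microarrays carried double-stranded probes. Their 34-nt variable regions held direct-repeat seeds, single-nucleotide variants, half-site ablations and random human genomic background sequences. Arrays were incubated 1 h with ligand-free nuclear receptor dimers in PBS pH 7.4, 2% milk, 0.02% Triton X-100, 1 mM DTT, 0.2 mg/mL BSA and 0.4 mg/ml salmon testes DNA. Antibodies against each partner (one per run) detected binding, and scanned fluorescence was regression-normalized. Binding z-scores use random background probes as reference.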

Q: TGAATGAGGTTATAAGATCAGGCAACGTTGCAAA was tested. Which PBM binding z-score did it give?
A: The PBM binding z-score was 1.52.

Q: How did the PBM binding z-score turn out when CGAACGAGGGCATGAGTTGACAGCAAATGCCGAT was run?
A: Its PBM binding z-score is 0.954.

Q: How did the PBM binding z-score turn out when CGAACTGGGTCATTGACAGGACAGTGAATAGTAA was run?
A: Its PBM binding z-score is 2.18.

Q: For GCTGCTAGGCCAACTGATGGTCAGCTAAAGCTCG, which PBM binding z-score is on record?
A: The PBM binding z-score was -0.653.

Q: With TCTAGTTGGTCACGGAGGTCACACACGACGGGTA as the sequence, how does the PBM binding z-score read?
A: Its PBM binding z-score is 4.53.

Q: With CGTCCAAGGTCAATGCTAGGACAGTGAAAGCATT as the sequence, how does the PBM binding z-score read?
A: The PBM binding z-score was 3.44.

Q: Which PBM binding z-score does the source give for CAAACTAGGTCAGAACAGGACAGTGAAGGATGAT here?
A: The PBM binding z-score was 1.32.

Q: Which PBM binding z-score does the source give for ATCTCTAGGAAACAAGTTCAGTGAAAGAGAGGAC here?
A: The PBM binding z-score was 0.58.

Q: Which PBM binding z-score does the source give for AGTCAAAGTTCATCTAGGTAACTTAAGATATGCT here?
A: Its PBM binding z-score is 3.91.

Q: TCTAGTTGGTCACGGAGGTCACCCACGACGGGTA was tested. Which PBM binding z-score did it give?
A: Its PBM binding z-score is 4.66.

Q: Which PBM binding z-score does the source give for CAAACTAGGTCACGAAAGGTCAATGTCGAATGAC here?
A: Its PBM binding z-score is 7.1.

Q: With ATAGACAGGTGAGTGAAGGTAACTCAGCTGGACG as the sequence, how does the PBM binding z-score read?
A: The PBM binding z-score was 0.959.

Q: Which PBM binding z-score does the source give for CCCACTGGGCCAAGGTCATTGATCAGTCAAAGCA here?
A: The PBM binding z-score was 3.45.

Q: ATATGTAGGTTGTCGGGTCATTCAGTTTGCGCAT was tested. Which PBM binding z-score did it give?
A: The PBM binding z-score was 3.15.

Q: How did the PBM binding z-score turn out when ACTAGCAGGCCAAGTTTGGGTCACTTAAACAAAG was run?
A: The PBM binding z-score was 1.6.

Q: With GGAACGAGGGCAAGTTGATAGCAGAGTTTGATGG as the sequence, how does the PBM binding z-score read?
A: Its PBM binding z-score is 0.145.

Q: GCGACTGGAGCATCAGCAGGTTACCATAACTTAA was tested. Which PBM binding z-score did it give?
A: Its PBM binding z-score is 0.0402.

Q: Which PBM binding z-score does the source give for AATACAGGGTCACAAGGCCAGAGTAGGTACGAAT here?
A: The PBM binding z-score was 4.97.

test system: RARa homodimer (NR concentration 270 nM); assay: as above
Outline: as §1

Q: Which PBM binding z-score does the source give for TCAATGAGGTTAAAGATCAGGGAACGTGGCGTCG here?
A: The PBM binding z-score was 0.278.

Q: For TAGCTTAGGTCATTGGGCCAGTATAGTACGCATC, which PBM binding z-score is on record?
A: Its PBM binding z-score is 0.063.

Q: With GGAACCAGGGCAAGTTGATAGCAGAGTTTGATGG as the sequence, how does the PBM binding z-score read?
A: Its PBM binding z-score is 0.68.

Q: TTACCAAGATGAAGGTCGTTGATCCCTCTGTAGA was tested. Which PBM binding z-score did it give?
A: The PBM binding z-score was 0.48.

Q: With TCTTGTAGATCAAGCAGGTTAAGAACGCCTGAGT as the sequence, how does the PBM binding z-score read?
A: Its PBM binding z-score is -0.305.

Q: How did the PBM binding z-score turn out when TGAATGAGGTTAAAGATCAGGGCACGTGGCGTCG was run?
A: Its PBM binding z-score is 0.14.

Q: ATCTCTAGGTAAGACTCCGTTCAGTGAAGAACGC was tested. Which PBM binding z-score did it give?
A: The PBM binding z-score was 0.882.

Q: With CCAGACAGGTAAAAGGTAACTCAGTCTGGTACGC as the sequence, how does the PBM binding z-score read?
A: The PBM binding z-score was 0.346.

Q: With TCATATAGGTAAAAGGTGAAATTCGGTGTGGTAA as the sequence, how does the PBM binding z-score read?
A: The PBM binding z-score was 1.72.

Q: How did the PBM binding z-score turn out when GGAACGAGGACAAGTTGATAGCAGAGTTTGATGG was run?
A: The PBM binding z-score was -0.522.

Q: TCGAGTAGGTTTGTCGGGGCATTCAGCCAACATA was tested. Which PBM binding z-score did it give?
A: Its PBM binding z-score is -0.837.

Q: Which PBM binding z-score does the source give for GATACAGGGTCAGCTAGAGGCCAGAGTGTGGAAA here?
A: Its PBM binding z-score is -0.116.

Q: For TAGCCAAGGTCATGGGCCAGTATACCACGCGAAC, which PBM binding z-score is on record?
A: The PBM binding z-score was 0.369.

Q: GCTAGTTGGTGAGTAAAAGGTCACACACCGGTCG was tested. Which PBM binding z-score did it give?
A: The PBM binding z-score was 0.736.

Q: For CCTACTGGGCCATCAGATCATTGATATCAACGTT, which PBM binding z-score is on record?
A: The PBM binding z-score was 0.289.

Q: TAGCCTAGGTCATCCGGGCCAGTATAGTGTCGGC was tested. Which PBM binding z-score did it give?
A: Its PBM binding z-score is -0.259.

Q: Which PBM binding z-score does the source give for CGTCCAAGGTCAAAGGACAGTGAAGAGATGACGG here?
A: The PBM binding z-score was 0.706.

Q: How did the PBM binding z-score turn out when TCACGGAGGACACGAAAGGTCAGAGCTCGACATC was run?
A: The PBM binding z-score was 1.27.

Q: With AATGCAGGGTCACTAGGCCAGAGTAGGTACGAAT as the sequence, how does the PBM binding z-score read?
A: Its PBM binding z-score is 0.109.

Q: Which PBM binding z-score does the source give for CGAACTAGGTCATTGGCAGGACAGTGAATAGTAA here?
A: The PBM binding z-score was 0.516.

Q: With TCATATAGGTAATACAGGTGAAGGTCGGCATCTA as the sequence, how does the PBM binding z-score read?
A: Its PBM binding z-score is 2.17.

Q: For AGAATGAGGTTAAGATCAGTGAAACAGAATACAT, which PBM binding z-score is on record?
A: The PBM binding z-score was -0.219.

Q: How did the PBM binding z-score turn out when TGAATGAGGTTATAAGATCAGGCAACGTTGCAAA was run?
A: Its PBM binding z-score is 0.212.

Q: CGAACGAGGGCATGAGTTGACAGCAAATGCCGAT was tested. Which PBM binding z-score did it give?
A: The PBM binding z-score was -0.609.

Q: With CGAACTGGGTCATTGACAGGACAGTGAATAGTAA as the sequence, how does the PBM binding z-score read?
A: The PBM binding z-score was 0.276.

Q: GCTGCTAGGCCAACTGATGGTCAGCTAAAGCTCG was tested. Which PBM binding z-score did it give?
A: Its PBM binding z-score is -1.39.

Q: TCTAGTTGGTCACGGAGGTCACACACGACGGGTA was tested. Which PBM binding z-score did it give?
A: The PBM binding z-score was 1.29.

Q: For CGTCCAAGGTCAATGCTAGGACAGTGAAAGCATT, which PBM binding z-score is on record?
A: The PBM binding z-score was -0.11.

Q: How did the PBM binding z-score turn out when CAAACTAGGTCAGAACAGGACAGTGAAGGATGAT was run?
A: Its PBM binding z-score is 1.02.

Q: With ATCTCTAGGAAACAAGTTCAGTGAAAGAGAGGAC as the sequence, how does the PBM binding z-score read?
A: Its PBM binding z-score is 0.878.

Q: How did the PBM binding z-score turn out when AGTCAAAGTTCATCTAGGTAACTTAAGATATGCT was run?
A: The PBM binding z-score was 1.85.

Q: For TCTAGTTGGTCACGGAGGTCACCCACGACGGGTA, which PBM binding z-score is on record?
A: Its PBM binding z-score is 1.42.

Q: CAAACTAGGTCACGAAAGGTCAATGTCGAATGAC was tested. Which PBM binding z-score did it give?
A: The PBM binding z-score was 1.91.

Q: With ATAGACAGGTGAGTGAAGGTAACTCAGCTGGACG as the sequence, how does the PBM binding z-score read?
A: The PBM binding z-score was -0.0264.

Q: CCCACTGGGCCAAGGTCATTGATCAGTCAAAGCA was tested. Which PBM binding z-score did it give?
A: The PBM binding z-score was -0.0237.

Q: Which PBM binding z-score does the source give for ATATGTAGGTTGTCGGGTCATTCAGTTTGCGCAT here?
A: The PBM binding z-score was 1.78.

Q: Which PBM binding z-score does the source give for ACTAGCAGGCCAAGTTTGGGTCACTTAAACAAAG here?
A: The PBM binding z-score was -0.389.

Q: With GGAACGAGGGCAAGTTGATAGCAGAGTTTGATGG as the sequence, how does the PBM binding z-score read?
A: Its PBM binding z-score is -0.166.

Q: How did the PBM binding z-score turn out when GCGACTGGAGCATCAGCAGGTTACCATAACTTAA was run?
A: The PBM binding z-score was -1.07.

Q: With AATACAGGGTCACAAGGCCAGAGTAGGTACGAAT as the sequence, how does the PBM binding z-score read?
A: The PBM binding z-score was 1.18.
